Laboratory results from PubChem BioAssay (NCATS).
Records with an inconclusive call do not appear. A number with no mark means an inactive call. Active and inactive are the calls of the source. The call rests on the fitted dose curve; in most records, active means well fitted cell-killing curve with a large enough effect; inconclusive means small, poorly fitted or top-dose-only effect, or effect the other way; inactive means no such curve, though single readings can be large or run the other way. Numbered stars: 1 amine (or outer) side, 2 acyl side, 3 side chain; on linkers, the order of the positions; unused ones are H or OH. Bridge positions count the residues as written; N and C are the ends. Square brackets hold non-standard residues; d marks the D form. Peptide text beside a SMILES is read from it. I, II: the chains in the order shown. Actinocin(9to1) = Cc1c2oc3c(C)ccc(C(=O)[*:1])c3nc-2c(C(=O)[*:2])c(N)c1=O; NMeV = CN[C@H](C(=O)O)C(C)C; Sar = CNCC(=O)O

experiment: qHTS of pediatric cancer cell lines to identify multiple opportunities for drug repurposing: Confirmatory screen for NB-EBc1 cells (AID 1347115); conditions: NB-EBc1 neuroblastoma cells, viability (cytotoxicity); series mostly up to 45.9 µM; activity change, negative = cytotoxic: at the top concentration;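 further: cells exposed to compound for 48 h before the viability read; nearly all actives have a fitted effect of over 45% in size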
Outline: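 Cells (500-1,000/well) in growth media were settled 5 h at 37 degrees C, then given compounds for 48 h. Viability was read as CellTiter-Glo luminescence. Primary runs used MIPE at 11 points (0.78 nM-46 µM) and NPC at 8 points (0.59 nM-46 µM); follow-ups used 11 points.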
On the % scale 0 is the no-effect control and ±100 the full control effect; potency means the concentration at half of the fitted maximal effect.

**Q.** For `CCCCC(CC)CN=C(N)NC(N)=NCCCCCCN=C(N)NC(N)=NCC(CC)CCCC` (configuration not stated), which Potency is on record?
**A.** Its Potency is 9.27 µM (active).

**Q.** Which “activity change, negative = cytotoxic” value does the source give for `CCC(C(=O)OCCN(CC)CC)c1ccccc1` (configuration not stated) here?
**A.** Its value is -3.98%.

**Q.** Which Potency does the source give for `OC[C@H]1O[C@@H](n2cnc3c(=S)nc[nH]c32)[C@H](O)[C@@H]1O` here?
**A.** Its Potency is 3.69 µM (active).

**Q.** For `CC(=O)O[C@]1(C(C)=O)CC[C@H]2[C@@H]3C[C@H](C)C4=CC(=O)CC[C@]4(C)[C@H]3CC[C@@]21C`, which “activity change, negative = cytotoxic” value is on record?
**A.** The value was -8.7%.

**Q.** With `CCCCC(=O)O[C@]1(C(=O)CO)CC[C@H]2[C@@H]3CCC4=CC(=O)CC[C@]4(C)[C@H]3[C@@H](O)C[C@@]21C` as the compound, how does the “activity change, negative = cytotoxic” value read?
**A.** The value was -5.91%.

**Q.** With `Cc1c2oc3c(C)ccc(C(=O)N[C@@H]4C(=O)N[C@H](C(C)C)C(=O)N5CCC[C@H]5C(=O)N(C)CC(=O)N(C)[C@@H](C(C)C)C(=O)O[C@@H]4C)c3nc-2c(C(=O)N[C@@H]2C(=O)N[C@H](C(C)C)C(=O)N3CCC[C@H]3C(=O)N(C)CC(=O)N(C)[C@@H](C(C)C)C(=O)O[C@@H]2C)c(N)c1=O` (I: T[dV]P[Sar][NMeV] / II: T[dV]P[Sar][NMeV]; ester I:1-I:C, II:1-II:C; linker I:N-II:N via Actinocin(9to1)) as the compound, how does the “activity change, negative = cytotoxic” value read?
**A.** The value was -27.5%.

**Q.** Which “activity change, negative = cytotoxic” value does the source give for `CC(=O)Oc1ccc(C(c2ccc(OC(C)=O)cc2)c2ccccn2)cc1` here?
**A.** Its value is -1.56%.
